Values joined by “and” are separate entries in the source; they are usually repeats but may differ in a detail not shown here. Equal values may be shown once. Some compounds were tested as several samples or in several runs, with calls that do not always agree. Active and inactive are the calls of the source. Rule for the calls: active = hit-call score of the fitted dose curve at least 0.9, where 1 is the maximum; inactive = score below 0.9.
Assays:
Settings in all cases: mRNA level, 48 h; actives raise or lower the signal
[1] = read-out: DNA damage-inducible transcript 3 (DDIT3), DDIT3 (gene 1649); experiment: LTEA_HepaRG_DDIT3: Life Technologies and Expression Analysis (LTEA) Assay for DNA damage-inducible transcript 3 (DDIT3) using HepaRG (AID 2283488)
In short: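 HepaRG cells, 48 h after plating, exposed 48 h in serum-free induction medium to 8 half-log concentrations up to 100 uM in 0.5% DMSO, in duplicate. DDIT3 mRNA measured by TaqMan qRT-PCR, normalized to ACTB, GAPDH and POLR2A. Fitted bidirectionally against DMSO.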

[2] = read-out: Pro-epidermal growth factor (Homo sapiens) (UniProt P01133); experiment: LTEA_HepaRG_EGF: Life Technologies and Expression Analysis (LTEA) Assay for Epidermal growth factor (EGF) using HepaRG (AID 2283489)
In short: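 qRT-PCR readout of EGF transcript after 48 h chemical exposure of HepaRG cells; eight concentrations from 100 uM down in half-log steps, duplicate wells, 0.5% DMSO vehicle. Bidirectional curve fitting against DMSO baseline.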

[3] = read-out: Early growth response protein 1 (EGR1) transcription factor, EGR1 (gene 1958); experiment: LTEA_HepaRG_EGR1: Life Technologies and Expression Analysis (LTEA) Assay for Early growth response protein 1 (EGR1) transcription factor using HepaRG (AID 2283490)
In short: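 Read-out is EGR1 mRNA level by qRT-PCR, normalized to three housekeeping genes and analysed for gain or loss of signal against 0.5% DMSO. Source cells: human HepaRG, treated 48 h at up to 100 uM in half-log dilutions.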

[4] = read-out: Ezrin (EZR), EZR (gene 7430); experiment: LTEA_HepaRG_EZR: Life Technologies and Expression Analysis (LTEA) Assay for Ezrin (EZR) using HepaRG (AID 2283491)
In short: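 EZR transcript levels came from Fluidigm qRT-PCR and were normalized to three housekeeping genes after 48 h chemical exposure of HepaRG cells. Dosing used an 8-point half-log series with a 100 uM top concentration in 0.5% DMSO, tested in duplicate; both directions were fitted versus vehicle.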

[5] = read-out: Cytochrome P450 3A7 (Homo sapiens) (UniProt P24462); experiment: LTEA_HepaRG_CYP3A7: Life Technologies and Expression Analysis (LTEA) Assay for CYP3A7 using HepaRG (AID 2283492)
In short: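 CYP3A7 transcript levels were read by TaqMan qRT-PCR on Fluidigm arrays after 48 h chemical exposure of human HepaRG cells, with housekeeping-gene normalisation. Eight half-log concentrations up to 100 uM in 0.5% DMSO were tested in duplicate.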

CYP3A5 (gene 1577) = experiment: LTEA_HepaRG_CYP3A5: Life Technologies and Expression Analysis (LTEA) Assay for CYP3A5 using HepaRG (AID 2283493)
In short: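 HepaRG cells, plated 48 h then in serum-free induction medium, dosed in duplicate for 48 h with eight half-log concentrations up to 100 uM in 0.5% DMSO. Gene mRNA by Fluidigm TaqMan qRT-PCR, normalized to ACTB, GAPDH, POLR2A.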

[6] = read-out: Fatty Acid-Binding Protein 1 (FABP1), FABP1 (gene 2168); experiment: LTEA_HepaRG_FABP1: Life Technologies and Expression Analysis (LTEA) Assay for Fatty Acid-Binding Protein 1 (FABP1) using HepaRG (AID 2283494)
In short: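 HepaRG, 48 h post-plating switched to serum-free induction medium, then dosed 48 h (duplicate, 8 pts, ≤100 uM, 0.5% DMSO). RNA → Fluidigm TaqMan qRT-PCR, FABP1 normed to ACTB/GAPDH/POLR2A. Bidirectional curve fit vs DMSO.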

[7] = read-out: Cytochrome P450 4A22 (Homo sapiens) (UniProt Q5TCH4); experiment: LTEA_HepaRG_CYP4A22: Life Technologies and Expression Analysis (LTEA) Assay for Cytochrome P450 4A22 (CYP4A22) using HepaRG (AID 2283495)
In short: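 HepaRG, 48 h post-plating -> serum-free induction medium; dosed 48 h, duplicate, 8 conc. (100 uM top, half-log), 0.5% DMSO. Readout: CYP4A22 mRNA by qRT-PCR, ACTB/GAPDH/POLR2A normalization; gain/loss fit relative to DMSO.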

[8] = read-out: Cytochrome P450 7A1 (Homo sapiens) (UniProt P22680); experiment: LTEA_HepaRG_CYP7A1: Life Technologies and Expression Analysis (LTEA) Assay for Cytochrome P450 7A1 (CYP7A1) using HepaRG (AID 2283496)
In short: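 HepaRG cells plated 48 h, then switched to serum-free induction medium and exposed in duplicate for 48 h to 8-point half-log series from 100 uM in 0.5% DMSO. CYP7A1 mRNA by qRT-PCR (TaqMan), normalized to ACTB/GAPDH/POLR2A; bidirectional fit versus DMSO.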

[9] = read-out: Glutathione S-Transferase (GSTA2), GSTA2 (gene 2939); experiment: LTEA_HepaRG_GSTA2: Life Technologies and Expression Analysis (LTEA) Assay for Glutathione S-Transferase (GSTA2) using HepaRG (AID 2283497)
In short: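 HepaRG, 48 h dosing, 8-pt half-log CRC from 100 uM, 0.5% DMSO vehicle, n=2; RNA → Fluidigm TaqMan qRT-PCR; GSTA2 vs ACTB/GAPDH/POLR2A; gain/loss fit vs DMSO.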

[10] = read-out: Glutamate-cysteine ligase catalytic (GCLC), GCLC (gene 2729); experiment: LTEA_HepaRG_GCLC: Life Technologies and Expression Analysis (LTEA) Assay for Glutamate-cysteine ligase catalytic (GCLC) using HepaRG (AID 2283498)
In short: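 Read-out is GCLC transcript level by Fluidigm-based TaqMan qRT-PCR, normalized to three housekeeping genes and fitted in both directions relative to 0.5% DMSO. Human HepaRG cells received chemicals for 48 h, up to 100 uM.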

[11] = read-out: growth arrest and DNA damage 45 (GADD45G), GADD45G (gene 10912); experiment: LTEA_HepaRG_GADD45G: Life Technologies and Expression Analysis (LTEA) Assay for growth arrest and DNA damage 45 (GADD45G) using HepaRG (AID 2283499)
In short: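 HepaRG, 48 h exposure, top 100 uM, half-log 8-point series, 0.5% DMSO vehicle, duplicates. Readout: GADD45G transcript by qRT-PCR (Fluidigm array), housekeeping-normalised (ACTB/GAPDH/POLR2A). Bidirectional curve fit vs DMSO baseline.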

[12] = read-out: Glutamate-cysteine ligase regulatory (GCLM), GCLM (gene 2730); experiment: LTEA_HepaRG_GCLM: Life Technologies and Expression Analysis (LTEA) Assay for Glutamate-cysteine ligase regulatory (GCLM) using HepaRG (AID 2283500)
In short: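 Differentiated HepaRG cells exposed 48 h in serum-free induction medium to eight half-log concentrations up to 100 uM (0.5% DMSO). GCLM mRNA by TaqMan qRT-PCR, normalized to ACTB, GAPDH and POLR2A; bidirectional fit versus DMSO.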

[13] = read-out: Glutathione S-transferase M3 (GSTM3), GSTM3 (gene 2947); experiment: LTEA_HepaRG_GSTM3: Life Technologies and Expression Analysis (LTEA) Assay for Glutathione S-transferase M3 (GSTM3) using HepaRG (AID 2283501)
In short: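 qRT-PCR read-out of GSTM3 transcript, normalized to three housekeeping genes, from human HepaRG cells after 48 h chemical exposure. Eight-point half-log series, top 100 uM, 0.5% DMSO vehicle; gain or loss fitted relative to DMSO baseline.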

[14] = read-out: Heat shock 70 kDa protein 1 (HSPA1A), gene 3303; experiment: LTEA_HepaRG_HSPA1A: Life Technologies and Expression Analysis (LTEA) Assay for Heat shock 70 kDa protein 1 (HSPA1A) using HepaRG (AID 2283502)
In short: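 Human HepaRG cells in serum-free induction medium were exposed in duplicate for 48 h to 8 half-log concentrations, highest 100 uM, in 0.5% DMSO. HSPA1A mRNA read by TaqMan qRT-PCR, normalized to ACTB, GAPDH, POLR2A, fitted bidirectionally against DMSO.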

[15] = read-out: 3-Hydroxy-3-Methylglutaryl-CoA Synthase 2 (HMGCS2), HMGCS2 (gene 3158); experiment: LTEA_HepaRG_HMGCS2: Life Technologies and Expression Analysis (LTEA) Assay for 3-Hydroxy-3-Methylglutaryl-CoA Synthase 2 (HMGCS2) using HepaRG (AID 2283504)
In short: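 qRT-PCR read-out of HMGCS2 transcript, normalised to three housekeeping genes, in HepaRG cells after 48 h chemical exposure. Eight-point curves from 100 uM, half-log dilutions, 0.5% DMSO vehicle; gain or loss fitted relative to DMSO baseline.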

HGF (gene 3082) = experiment: LTEA_HepaRG_HGF: Life Technologies and Expression Analysis (LTEA) Assay for Hepatocyte Growth Facto (HGF) using HepaRG (AID 2283505)
In short: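 HepaRG, 48 h dosing, 8-pt half-log series from 100 uM in 0.5% DMSO, duplicates. Readout: TaqMan qRT-PCR of HGF mRNA, housekeeping-normalized; bidirectional curve fit vs DMSO baseline.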

[16] = read-out: Insulin Like Growth Factor 1 (IGF1), IGF1 (gene 3479); experiment: LTEA_HepaRG_IGF1: Life Technologies and Expression Analysis (LTEA) Assay for Insulin Like Growth Factor 1 (IGF1) using HepaRG (AID 2283506)
In short: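 Differentiated HepaRG cells in serum-free induction medium, exposed 48 h in duplicate to 8 half-log concentrations up to 100 uM in 0.5% DMSO. IGF1 mRNA by Fluidigm qRT-PCR, normalised to ACTB, GAPDH and POLR2A.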

[17] = read-out: Intercellular Adhesion Molecule 1 (ICAM1), ICAM1 (gene 3383); experiment: LTEA_HepaRG_ICAM1: Life Technologies and Expression Analysis (LTEA) Assay for Intercellular Adhesion Molecule 1 (ICAM1) using HepaRG (AID 2283507)
In short: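 HepaRG, 48 h exposure, 8-pt half-log series from 100 uM, 0.5% DMSO vehicle, duplicates. Readout: TaqMan qRT-PCR mRNA, housekeeping-normalized (ACTB/GAPDH/POLR2A). Bidirectional curve fit vs DMSO baseline.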

[18] = read-out: Hypoxia-inducible factor 1-alpha (Homo sapiens) (UniProt Q16665); experiment: LTEA_HepaRG_HIF1A: Life Technologies and Expression Analysis (LTEA) Assay for Hypoxia-inducible factor 1 (HIF1A) Trancription factor using HepaRG (AID 2283503)
In short: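 Differentiated HepaRG cells in serum-free induction medium exposed 48 h, in duplicate, to 8-point half-log series from 100 uM in 0.5% DMSO. HIF1A mRNA measured by TaqMan qRT-PCR, normalized to ACTB/GAPDH/POLR2A, fitted bidirectionally versus DMSO.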

Measured: AC50

Sequence of Cytochrome P450 3A7 (Homo sapiens) (P24462 whole entry, looked up): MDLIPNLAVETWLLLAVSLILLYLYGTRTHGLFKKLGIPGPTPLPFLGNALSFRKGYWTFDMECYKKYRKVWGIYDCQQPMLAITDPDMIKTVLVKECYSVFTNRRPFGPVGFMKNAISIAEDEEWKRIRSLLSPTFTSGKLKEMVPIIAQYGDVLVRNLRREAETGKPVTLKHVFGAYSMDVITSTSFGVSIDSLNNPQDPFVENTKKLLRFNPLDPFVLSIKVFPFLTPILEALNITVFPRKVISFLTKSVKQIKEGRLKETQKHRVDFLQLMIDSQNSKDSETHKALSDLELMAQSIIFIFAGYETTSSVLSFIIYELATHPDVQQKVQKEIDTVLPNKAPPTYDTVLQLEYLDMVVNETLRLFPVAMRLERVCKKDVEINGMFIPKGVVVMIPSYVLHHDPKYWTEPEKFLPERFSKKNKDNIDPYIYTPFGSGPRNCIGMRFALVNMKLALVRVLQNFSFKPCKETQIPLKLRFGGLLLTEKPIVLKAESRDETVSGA
Sequence of Hypoxia-inducible factor 1-alpha (Homo sapiens) (Q16665 whole entry, looked up): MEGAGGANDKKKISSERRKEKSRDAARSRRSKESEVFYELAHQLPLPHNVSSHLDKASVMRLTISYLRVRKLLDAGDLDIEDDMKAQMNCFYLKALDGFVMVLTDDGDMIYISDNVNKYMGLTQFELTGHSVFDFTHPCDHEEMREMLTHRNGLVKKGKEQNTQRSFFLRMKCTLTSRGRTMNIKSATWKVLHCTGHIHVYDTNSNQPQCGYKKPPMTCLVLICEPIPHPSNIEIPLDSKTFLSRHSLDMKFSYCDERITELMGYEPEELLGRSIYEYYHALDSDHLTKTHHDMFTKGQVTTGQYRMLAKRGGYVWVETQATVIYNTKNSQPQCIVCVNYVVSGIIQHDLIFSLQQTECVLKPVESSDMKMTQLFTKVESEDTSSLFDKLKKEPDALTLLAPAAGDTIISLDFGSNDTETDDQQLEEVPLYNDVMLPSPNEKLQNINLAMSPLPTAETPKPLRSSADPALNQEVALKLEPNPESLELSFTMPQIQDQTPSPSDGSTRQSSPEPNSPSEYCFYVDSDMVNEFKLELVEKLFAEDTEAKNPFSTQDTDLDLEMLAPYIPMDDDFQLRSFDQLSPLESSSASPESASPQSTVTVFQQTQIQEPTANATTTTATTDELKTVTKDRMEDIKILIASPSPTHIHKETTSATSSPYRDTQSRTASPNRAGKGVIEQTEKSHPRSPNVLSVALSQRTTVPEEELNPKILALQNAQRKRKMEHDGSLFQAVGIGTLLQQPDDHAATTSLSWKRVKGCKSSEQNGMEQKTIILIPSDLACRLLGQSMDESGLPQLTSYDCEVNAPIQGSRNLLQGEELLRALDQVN

O=C(c1ccc(OCCN2CCCCC2)cc1)c1c(-c2ccc(O)cc2)sc2cc(O)ccc12
active: [1] 83.3 µM | [3] 90.9 µM | [4] 50 µM | CYP3A5 (gene 1577) 41.4 µM | [6] 50 µM | [9] 69.1 µM | [14] 88.1 µM | [15] 3.14 µM | [16] 78.3 µM | [17] 71 µM
inactive: [2] | [5] | [7] | [8] | [10] | [11] | [12] | [13] | HGF (gene 3082)

COC(=O)c1ccc(C(=O)OC)cc1
inactive: all assays above

CC/C(=C(\c1ccccc1)c1ccc(OCCN(C)C)cc1)c1ccccc1
active: [1] 64.7 µM and 72.2 µM | [3] 73.6 µM | [4] 81.4 µM and 50 µM | CYP3A5 (gene 1577) 86.7 µM | [6] 60 µM and 70.9 µM | [7] 14.5 µM and 20.7 µM | [9] 70.2 µM | [11] 90.5 µM | [12] 74 µM and 50 µM | [14] 74.8 µM and 76.4 µM | [18] 82 µM | [15] 66 µM | [16] 84.6 µM | [17] 85.1 µM and 99.2 µM
inactive: [2] | [3] | [5] | CYP3A5 (gene 1577) | [8] | [9] | [10] | [11] | [13] | [18] | [15] | HGF (gene 3082) | [16]
